Measurements as given in PubChem BioAssay AID2732 (Emory University Molecular Libraries Screening Center, 2010).
Hit rate of the full screen: of about 220,000 compounds, about 8,200 (3.7%) were called active. Many of the other results were omitted from the sample, so actives are more common in it than they were. A number with no mark means an inactive call.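 How the source made its calls: active means compounds that reduced the stress-induced luciferase reporter signal by more than about 70% of percent inhibition (limit read from the data); inactive means the rest.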

Experiment: inhibitors of CHOP promoter induction, primary screen, cell-based, unfolded protein response, luciferase reporter (AID 2732);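 further: 0% = tunicamycin plus vehicle and 100% = wells without tunicamycin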
Conditions: CHO-K1 CHOP-promoter luciferase, tunicamycin-induced, 15-18 h; at 10 µM; stronger effect = higher value
In the case of FC(F)(F)c1cc(-c2ccco2)nc(NCc2ccc(Cl)cc2)n1, the inhibition is reported as 81.4% (active).
In the case of Cc1nc(SCC(=O)Nc2cc(C)on2)c2c3c(sc2n1)CCCC3, the inhibition is reported as 97.7% (active).
For O=C1[C@@H]2C(Cc3ccc(O)cc3)NC3(C(=O)Nc4ccc(F)cc43)[C@@H]2C(=O)N1c1ccc(F)cc1 (some centres undefined), the inhibition was 27.9%.
In the case of O=S(=O)(c1ccc(Br)cc1)c1nc(-c2ccccc2)oc1NCc1cccnc1, the inhibition is reported as 72.4% (active).
In the case of Clc1ccc(-c2cc(-c3ccccn3)on2)c(Cl)c1, the inhibition is reported as 63.3%.
For Cc1ccc(-n2nc3cc(Cl)c(NC(=O)c4ccco4)cc3n2)cc1, the inhibition was -26.1%.
Work on CC(C)C(=O)N1CCC2(CC1)Oc1ccc(F)cc1C(=O)C21CC(c2ccccc2)=NO1 (centres undefined) yielded an inhibition of 19.9%.
Compound COc1ccc(S(=O)(=O)Nc2c(C)n(C)n(-c3ccccc3)c2=O)cc1 has an inhibition of -21.7%.
For C/C(Cc1ccccc1)=N\NC(=O)CNC(=O)c1ccc2c(c1)OCCO2, the inhibition was 14.9%.
Work on Cc1ccc(C(=O)NNC(=O)c2cccs2)cc1 yielded an inhibition of -31.6%.
Compound Cn1nccc1CNC(=O)c1ccnn1C has an inhibition of -26%.
Cc1ccc(NC(=O)CSc2nnc(COc3ccccc3C)o2)cc1 gave an inhibition of 39.4%.
Compound COc1ccc(CNC(=O)C(Cc2ccccc2)n2cccc2)cc1 (centres undefined) has an inhibition of 9.45%.
Compound Cc1ccc(S(=O)(=O)/N=C(/Nc2ccccn2)c2ccc(Cl)cc2)cc1 has an inhibition of 14.2%.
Work on S=C(NNC(=S)NC1CC2CCC1C2)NC1CC2C=CC1C2 (centres undefined) yielded an inhibition of 12.8%.
For O=C(CCl)N(Cc1cccc([N+](=O)[O-])c1)c1cccc(Cl)c1, the inhibition was 105% (active).
With Nc1nnn(CC(=O)N/N=C/c2ccc(O)cc2)n1 the inhibition was -8.23%.
In the case of O=c1c2ccccc2nc2n1C1(CCCCC1)Cc1ccccc1-2, the inhibition is reported as -15.6%.
In the case of O=C(CN1CCOCC1)N/N=C/c1ccc(-c2ccc(Br)cc2)o1, the inhibition is reported as 32.5%.
With Cc1cc(C)cc(OCc2nnc(SCC(=O)Nc3ccccc3)o2)c1 the inhibition was 91.5% (active).
For CCCc1nc2c(c(=O)c3ccccc3n2C)c(=O)n1C1CCCCCC1, the inhibition was 95.5% (active).
Compound CCN(C(=O)COC(=O)c1ccc(COc2ccc3c(C)cc(=O)oc3c2)cc1)C1CCS(=O)(=O)C1 (centres undefined) has an inhibition of -17.9%.
In the case of CC(C)CN(CC(C)C)CC(O)CN(c1ccccc1)S(=O)(=O)c1ccccc1[N+](=O)[O-] (centres undefined), the inhibition is reported as 6.94%.
Compound O=S(=O)(NCCSc1ccccn1)c1ccc(Cl)cc1 has an inhibition of 15.3%.
O=C(CCCN1C(=O)/C(=C/c2ccccc2)SC1=S)Nc1ccc(O)cc1 gave an inhibition of 58.8%.
For Cc1noc(C)c1S(=O)(=O)Nc1cc(C(F)(F)F)ccc1N1CCOCC1, the inhibition was 13.3%.
Cc1cc(N2CCN(c3ccccc3)CC2)nc(N2CCOCC2)n1 gave an inhibition of 12%.
In the case of O=C(/C=C/Sc1ncn[nH]1)c1ccc(Cl)cc1, the inhibition is reported as 105% (active).
COc1ccc(-n2cnnc2SCC(=O)Nc2cccc([N+](=O)[O-])c2)cc1 showed an inhibition of 5.96%.
C/C(=N\NC(=O)c1cc2c(s1)CCC(C)C2)c1cccnc1 (centres undefined) gave an inhibition of 6.64%.
In the case of Cc1cc(=O)[nH]c(S)c1C#N, the inhibition is reported as 2.71%.
In the case of O=C(Nc1ccc2oc(-c3ccc4ccccc4c3)nc2c1)c1cccs1, the inhibition is reported as -26.2%.
CCN(CC)S(=O)(=O)c1cc([N+](=O)[O-])ccc1N=Nc1c(O)n(C)c2ccccc12 showed an inhibition of 39.2%.
Compound O=C(O)C(F)(F)C(NCc1ccccc1)c1ccccc1 (centres undefined) has an inhibition of -11.7%.
O=C(Cc1ccccc1)Nc1c(Cl)ccc2nsnc12 showed an inhibition of -1.48%.
For CCc1ccc(NC(=O)N[C@H](C(=O)O)C(C)CC)cc1 (some centres undefined), the inhibition was -4.67%.
For COc1ccc(-c2cc(C3CCN(c4ncccc4[N+](=O)[O-])CC3)[nH]n2)cc1, the inhibition was 75.9% (active).
In the case of Cc1cc(C)cc(N(CC(=O)N2CC=C(c3ccccc3)CC2)S(=O)(=O)c2c(C)noc2C)c1, the inhibition is reported as 70% (active).
In the case of C=CCn1c(N)c(C(=O)OCC(C)C)c2nc3ccccc3nc21, the inhibition is reported as 18%.
With CCOC(=O)C1=C(CN2CCc3ccccc32)NC(=O)NC1c1cccc([N+](=O)[O-])c1 (centres undefined) the inhibition was 60.9%.
Cc1ccc(NC(=O)c2nc[nH]c2C(=O)N[C@@H](CCCCNC(=O)OC(C)(C)C)C(=O)OC(C)(C)C)cc1 showed an inhibition of 60.9%.
Cc1ccc(NNC(=O)c2cccs2)cc1Cl gave an inhibition of -7.82%.
With CCn1c(C(C)NC(=O)c2ccc(C)cc2)n[nH]c1=S (centres undefined) the inhibition was 25.9%.
C=CCC1(C#N)C(=S)NC(C)=C(C(=O)OCC)C1c1ccccc1 (centres undefined) showed an inhibition of 8.99%.
With COc1ccc(C)cc1-n1nnnc1SCc1nc2ccccc2c(=O)[nH]1 the inhibition was 12.6%.
For O=C(Nc1ccccc1N1CCCCC1)c1cccc(F)c1, the inhibition was 76% (active).
With Cc1ccc(Cc2nc(-c3cccc(C)c3)no2)cc1 the inhibition was 83.2% (active).
With O=C(Nc1ccccc1N1CCN(c2ccccc2)CC1)c1cccc(F)c1 the inhibition was 44.2%.
Compound Cc1ccc(NC(=O)c2sc3nc(N)c(C#N)cc3c2N)cc1 has an inhibition of -25.7%.
For CC(Nc1nc(N2CCCC2)nc2ccccc12)c1ccccc1 (centres undefined), the inhibition was 34.2%.
Compound CC(NC(=O)C(=O)Nc1nccs1)c1ccccc1 (centres undefined) has an inhibition of 24.1%.
Work on Cc1ccc(-c2nn(-c3ccccc3)cc2/C=N/NC(=O)c2ccc3c(c2)OCO3)cc1 yielded an inhibition of 22.2%.
Nc1nnnn1/N=C/c1cc([N+](=O)[O-])ccc1O gave an inhibition of 6.19%.
For CCOc1cc(C)c(Cl)cc1S(=O)(=O)n1nnc2ccccc21, the inhibition was 73.7% (active).
Compound O=C(CNc1ccc(F)cc1F)NC(=O)NCc1ccco1 has an inhibition of 10.8%.
In the case of O=C(Nc1ccccc1Cl)/C(Cl)=C(\Cl)S(=O)c1ccccc1 (centres undefined), the inhibition is reported as 108% (active).
Work on COC(=O)c1ccc(COc2ccc(/C=N/NC(=O)C(=O)Nc3ccc(OC)cc3)cc2OC)o1 yielded an inhibition of 17.4%.
In the case of C/C=N/N(c1ccccc1)c1ccccc1, the inhibition is reported as 12.3%.
For O=C(CCCN1C(=O)/C(=C\c2ccco2)SC1=S)Nc1cccc2ccccc12, the inhibition was 73.2% (active).
With O=C(NC(=O)c1cc(OCC(F)(F)F)ccc1OCC(F)(F)F)Nc1ccccc1 the inhibition was 6.78%.
Work on N#C/C(=C\c1ccc(-c2cccc([N+](=O)[O-])c2)o1)C(=O)NCCN1CCOCC1 yielded an inhibition of 27.9%.
In the case of Cc1cc(C(=O)NNS(=O)(=O)c2ccccc2C(F)(F)F)nn1C(C)(C)C, the inhibition is reported as 14.2%.
For Cc1ccc(Cn2c(SCC(=O)N/N=C/c3ccccc3OCC(=O)O)nc3ccccc32)cc1, the inhibition was 19.7%.
In the case of COc1ccc2oc(N)c(C=O)c(=O)c2c1, the inhibition is reported as 13.1%.
For C#CCNc1nc(C(C)C)nc2c1nnn2Cc1ccccc1F, the inhibition was 89.8% (active).
CCC(C)NC(=O)CN(C1CCCCC1)S(C)(=O)=O (centres undefined) gave an inhibition of 5.15%.
With O=C(Nc1ccc(C(=O)O)cc1)/C(=C/c1ccc([N+](=O)[O-])cc1)NC(=O)c1ccccc1 the inhibition was -5.43%.
COCc1cc(=O)[nH]c(SC)n1 showed an inhibition of -4.77%.
For COc1cccc(/C=N/Nc2ncc(C(F)(F)F)cc2Cl)c1O, the inhibition was 46.9%.
With CCOC(=O)/C(C#N)=C/c1ccc(N2CCN(Cc3ccccc3)CC2)cc1 the inhibition was 5.69%.
Work on C=CCNC(=O)c1ccc(C)c(Br)c1 yielded an inhibition of 24.2%.
In the case of COC(=O)C(NC(=O)c1ccc(OC)cc1)(Nc1ncc(S(=O)(=O)c2ccc([N+](=O)[O-])cc2)s1)C(F)(F)F (centres undefined), the inhibition is reported as -14.3%.
Work on CCN(CC)CCCN=C(N)N yielded an inhibition of 3.64%.
For CCOC(=O)c1sc2nc(SC)nc(-c3ccccc3)c2c1N, the inhibition was -31.5%.
CCOC(=O)C1=C(c2ccccc2)NC(=S)NC1c1ccc(Cl)cc1 (centres undefined) showed an inhibition of 18%.
With CCOc1ccc(N2CC(C(=O)N/N=C/c3sccc3C)CC2=O)cc1 (centres undefined) the inhibition was 17.4%.
N/C(=N\S(=O)(=O)c1cc(C(F)(F)F)cc(C(F)(F)F)c1)c1cccs1 showed an inhibition of 34.7%.
Compound O=[N+]([O-])c1cccc2ncccc12 has an inhibition of 15.2%.
For COc1ccc(NC2=CC(=S)NC(C)(C)C2)cc1, the inhibition was 0.78%.
Compound O=C(O)c1cccnc1Sc1ncnc2sc3c(c12)CCC3 has an inhibition of -7.08%.
For Cc1c(C(=O)Nc2cccc(Cl)c2)cn2c(nc3ccccc32)c1C#N, the inhibition was 104% (active).
Cc1cccc(NC(=O)c2sc(-c3ccccc3)nc2-c2ccc([N+](=O)[O-])cc2)c1 showed an inhibition of 31.6%.
Compound O=C(Nc1cc(C(F)(F)F)ccc1Cl)C(=O)N1CCCCC1 has an inhibition of 23.6%.
With CCCc1nc2ccccc2c(C(=O)OCC(=O)c2ccc3c(c2)NC(=O)CO3)c1CC the inhibition was 102% (active).
Compound C/C(=N\NC(=S)NCc1ccccc1)c1ccc(Cl)cc1 has an inhibition of 16.1%.
With O=C(/C(=C/c1cccc(Cl)c1)c1nc2ccccc2[nH]1)c1ccccc1 the inhibition was 92.6% (active).
For Cc1nn(Cc2ccc(Cl)c(Cl)c2)c(C)c1NC(=O)c1cc(C2CC2)on1, the inhibition was 82.7% (active).
For Nc1nc(O)c(CC(=O)O)s1, the inhibition was 9.65%.
CCOC(=O)COc1nc(C)cc(C(F)(F)F)c1C#N showed an inhibition of 16.9%.
Work on CC1=NNC(=O)C1CC(=O)N/N=C/c1ccncc1 (centres undefined) yielded an inhibition of 9.24%.
Work on Cc1ccc(COc2ccc(C(=O)NN)cc2)cc1 yielded an inhibition of 0.74%.
In the case of Cc1ccc(S(=O)(=O)NCCSc2ccccc2)cc1[N+](=O)[O-], the inhibition is reported as 33.3%.
Compound O=C(NNc1cc(Cl)cc(Cl)c1)c1c(F)cccc1Cl has an inhibition of 30.1%.
In the case of OCCNc1nc2ccccc2n1-c1ncnc2sc3c(c12)CCC3, the inhibition is reported as 74.4% (active).
Cc1ccc2cc(/C=N/NC(=O)[C@@H]3CCCN3)c(Cl)nc2c1 showed an inhibition of 13.2%.
With CCOC(=O)c1ccc(N=C2SC(C(=O)NC)CC(=O)N2CCc2ccccc2)cc1 (centres undefined) the inhibition was -10.9%.
In the case of CCOC(=O)Cn1c(N)c(C(=O)OC)sc1=S, the inhibition is reported as 25.2%.
Compound CNCC(O)c1ccc(O)c(O)c1 (centres undefined) has an inhibition of -0.79%.
In the case of CSCC[C@H](NC(=O)CCCn1nnc2ccccc2c1=O)C(=O)O, the inhibition is reported as 4.06%.
